Assay outcomes from PubChem.
Only a selection was taken, and hits are over-represented in it overall.
HT1080 IDH1KD tx – HT-1080 IDH1 knockdown cell toxicity (counter line); HT-1080 IDH1 knockdown viability, ATP luminescence, 48 h; Potency, µM (doses to about 46.1 µM), most hits filed as cytotoxic; actives 2% (n = 360,000)
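Using the IDH1-knockdown HT-1080 line run in the same batch and compound series as the NT line, viability after 48 h at 37 °C was determined by CellTiter-Glo luminescence and expressed as % activity.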
HT1080-NT tox – kills 2HG-producing HT-1080-NT fibrosarcoma cells. HT-1080-NT fibrosarcoma viability, CellTiter-Glo ATP luminescence, 48 h. Potency, µM (doses to about 46.1 µM), usual class: cytotoxic. actives 1.6% (n = 360,000);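 also: NT is the 2HG producing partner of a matched IDH1 knockdown line; nearly all actives have a fitted effect of over 55% in size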
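HT-1080-NT fibrosarcoma cells (2HG-overproducing), 750 cells/well in RPMI with 5% FBS, dosed after 2 h and incubated 48 h at 37C. CellTiter-Glo luminescence normalized to DMSO and no-cell wells; concentration-response curves fitted and classed.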
ALOX12 inh – blocks human arachidonate 12S-lipoxygenase; P18054; purified 12hLO, xylenol orange hydroperoxide absorbance; Potency, µM (doses to about 108 µM), hits mostly inhibitors; actives 1.1% (n = 580,000); AID 1671190
Target sequence (P18054 whole entry, looked up): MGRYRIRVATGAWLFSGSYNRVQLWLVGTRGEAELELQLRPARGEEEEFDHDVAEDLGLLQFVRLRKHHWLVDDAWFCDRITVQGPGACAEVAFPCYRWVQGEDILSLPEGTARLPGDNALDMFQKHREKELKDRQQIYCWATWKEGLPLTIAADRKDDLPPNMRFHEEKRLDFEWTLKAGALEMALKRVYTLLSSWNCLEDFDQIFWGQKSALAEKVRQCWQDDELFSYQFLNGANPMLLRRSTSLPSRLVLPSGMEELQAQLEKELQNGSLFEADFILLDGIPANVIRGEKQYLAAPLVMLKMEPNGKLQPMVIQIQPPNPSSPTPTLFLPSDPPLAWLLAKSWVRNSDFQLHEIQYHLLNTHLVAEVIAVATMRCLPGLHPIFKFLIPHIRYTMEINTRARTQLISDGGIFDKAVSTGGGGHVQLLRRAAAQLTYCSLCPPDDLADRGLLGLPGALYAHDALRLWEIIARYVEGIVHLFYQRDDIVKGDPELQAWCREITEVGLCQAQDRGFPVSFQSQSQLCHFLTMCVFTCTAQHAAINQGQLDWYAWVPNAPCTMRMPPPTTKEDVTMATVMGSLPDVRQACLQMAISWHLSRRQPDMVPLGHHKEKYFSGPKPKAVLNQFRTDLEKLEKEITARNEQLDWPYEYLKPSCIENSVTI
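Hydroperoxide product was detected by ferrous iron/xylenol orange as the 573 to 405 nm absorbance ratio. Arachidonic acid at 40 uM (final) was turned over for 30 min at room temperature by 150 nM human 12hLO, pH 7.0 Hepes buffer, after 15 min compound preincubation.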
DT40 TDP1 CPT – growth inhibition of DT40 Tdp1-/-;hTDP1 cells with camptothecin (screen for TDP1 inhibitors); chicken DT40 Tdp1-/-;hTDP1 cells + 20 nM CPT, ATP luminescence, 48 h; Potency, µM (highest dose often 46.2 µM), hits mostly inhibitors; actives 12% (n = 420,000); also: nearly all actives have a fitted effect of over 55% in size
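Cell growth measured by CellTiter-Glo luminescence after a minimum 48 h, 37 C compound exposure with 20 nM CPT in Tdp1-knockout DT40 cells stably expressing hTDP1, seeded 400/well; qHTS titration format.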
DT40 TDP1 no CPT – qHTS for Inhibitors of human tyrosyl-DNA phosphodiesterase 1 (TDP1): qHTS in cells in absence of CPT; DT40 Tdp1-/- hTDP1 cells, no CPT, ATP luminescence, 48 h; Potency, µM (series often up to 46.2 µM), actives largely listed as inhibitors; actives 15% (n = 420,000); AID 686978, 2013; also: nearly all actives have a fitted effect of over 55% in size
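A cellular qHTS used chicken DT40 cells lacking endogenous Tdp1 but carrying stably transfected human TDP1. Compounds were applied without camptothecin, and cell growth kinetics were judged by ATP-dependent luminescence after ≥48 hr.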
IL1B secr inh – blocks inflammasome-driven IL-1 beta release; activity change, % at 57.5 µM; THP-1 LPS/ATP IL-1B secretion, AlphaLISA, 16 h; active compounds read low; actives 4.7% (n = 360,000); in the data active = activity change below about -50%; inconclusive = mostly about -30% to -49%
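Secreted IL-1B measured by AlphaLISA bead assay after 16 h compound exposure of THP-1 cells; compounds (final up to 57.5 uM) added 1 h before LPS (250 ng/mL) and ATP (1.25 mM) stimulation; lower signal means less secretion.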
A number is an active result; i = inactive; ? = inconclusive; nt = not tested or not shown. Unless noted, calls follow the shape of the dose curve; as a rule, active = well fitted curve in the direction sought with a large enough effect; inconclusive = small, poorly fitted or top-dose-only effect, or another doubt; inactive = no such curve, though single readings can be large; an effect the other way counts as inactive or inconclusive.

SMILES | HT1080 IDH1KD tx | HT1080-NT tox | ALOX12 inh | DT40 TDP1 CPT | DT40 TDP1 no CPT | IL1B secr inh
CC(C)N(C)Cc1ccc(-c2nc(-c3ccncc3)cc(=O)[nH]2)cc1 | nt | nt | i | nt | nt | nt
O=C(NCC1COc2ccccc2O1)c1c[nH]c2ccc(S(=O)(=O)N3CCOCC3)cc2c1=O (stereo unspecified) | i | i | i | 11.6µM | 13µM | i
Cc1cc(=O)oc2cc3occ(-c4ccc5ccccc5c4)c3cc12 | nt | nt | i | nt | nt | nt
COC(=O)c1ccc(-c2ccco2)n1Cc1nc(-c2ccc(OC)c(OC)c2)oc1C | ? | i | ? | 23µM | 16µM | ?
CCOc1ccccc1OCCCOc1ccc([N+](=O)[O-])cc1Cl | i | i | i | i | 23µM | i
COC(=O)c1ccccc1NC(=O)Nc1ccc2c(c1)OCO2 | i | i | i | i | i | i
Cc1cc(Nc2ccccc2)n(-c2nc3ccccc3[nH]2)n1 | ? | ? | i | ? | ? | ?
CC1CN(CCOCCSc2ccccc2)CC(C)O1 (stereo unspecified) | i | i | i | i | i | i
N#C/C(=C\c1ccc(-c2ccc(Cl)cc2Cl)o1)c1nc2ccccc2[nH]1 | nt | nt | 11.2µM | nt | nt | nt
O=C(NCCc1csc(-c2ccc(Cl)cc2)n1)c1cccs1 | nt | nt | i | ? | 16µM | nt
COc1ccc(NC(=O)c2oc3ccccc3c2NC(=O)Cc2ccc(F)cc2)c(OC)c1 | nt | nt | i | 12µM | 8.2µM | nt
NC(=O)C1CCN(CC[C@H]2CN(C(=O)Nc3ccc(OC(F)(F)F)cc3)CC[C@H]2CC(=O)O)CC1 | nt | nt | i | nt | nt | nt
Cc1cc(NC(=O)c2c(F)cccc2F)n(-c2nc3ccccc3[nH]2)n1 | 10µM | ? | i | ? | 11µM | ?
Cc1ccc(C(=O)Oc2oc(-c3ccco3)nc2C=Nc2ccc(Cl)cc2)cc1 | i | i | ? | 18µM | 23µM | -51
COc1ccc(CNC(=O)c2ccc3c(c2)CCN3S(=O)(=O)c2ccc(Cl)cc2)cc1 | nt | nt | i | ? | 16µM | nt
Cc1cccc(C)c1Nc1c(-c2ccccc2Cl)nc2cnccn12 | nt | nt | i | ? | 21µM | nt
Fc1ccc(Nc2nc(NCc3ccco3)c3ccccc3n2)cc1 | i | ? | i | 9.2µM | 6.51µM | -102.0
Cc1ccc(C(=O)Nc2nc(-c3nnn(-c4cccc(C(F)(F)F)c4)c3C)ns2)cc1 | nt | nt | i | 3.26µM | 4.11µM | nt
O=C(c1ccc(C(F)(F)F)cc1)N1CCC(=O)N([C@H](COCc2ccc(C(F)(F)F)cc2)Cc2ccccc2)CC1 | ? | ? | ? | 23µM | ? | i
Cc1[nH]c(-c2ccc3c(c2)OCO3)nc1C(=O)O | ? | ? | i | 10.3µM | 18.4µM | i
CC(C)(C)c1cc(C(=O)NNc2cccc(Cl)c2)n(Cc2ccccc2)n1 | 18µM | 21µM | i | ? | ? | -68
Cn1c(NCCc2ccncc2)nc2cc(-c3ccccc3)sc2c1=O | i | i | i | 25.9µM | ? | i
Cc1cc(C(=O)NCC2Cn3cccc3C(=O)N2C)n(C)n1 (stereo unspecified) | nt | nt | i | nt | nt | nt
CCc1ccc2c(c1)NC(c1cccs1)=NC(c1ccc(F)cc1)=N2 | nt | nt | i | 23µM | 23µM | nt
COc1ccc(-n2nnc3c(SCC(=O)NCc4ccco4)ncnc32)cc1 | ? | i | i | ? | 2.9µM | i
SMILES | HT1080 IDH1KD tx | HT1080-NT tox | ALOX12 inh | DT40 TDP1 CPT | DT40 TDP1 no CPT | IL1B secr inh
O=C(CN1CCN(S(=O)(=O)c2ccc3ccccc3c2)CC1)Nc1ccc2c(c1)CCC2 | i | i | i | 23.1µM | ? | i
CCN(CC)C(=O)CSc1nc2cc3c(cc2c(=O)n1CCCCCC(=O)NCCc1ccc(OC)c(OC)c1)OCO3 | nt | nt | i | 15µM | 15µM | nt
Cc1cccc(CSc2cccc3cccnc23)c1 | ? | ? | i | 4.1µM | 3.7µM | -110
COc1ccc(NC(=O)c2ccc(-n3cccn3)cc2)c(OC)c1 | nt | nt | i | nt | nt | nt
O=NN(CC(=O)NNc1ccccc1)CC(=O)NNc1ccccc1 | ? | ? | ? | i | i | i
COCCNC(=O)Nc1ccc2nc(-c3cccs3)c(-c3cccs3)nc2c1 | i | i | ? | ? | ? | -54
COC(=O)c1ccc(NC(=O)c2nc(-c3ccc(Cl)cc3)n3c2CCCCC3)cc1 | nt | nt | i | 0.731µM | 0.82µM | nt
COc1ccc(OC)c(C(=O)CSc2nnc(Nc3c(C)cccc3C)s2)c1 | nt | nt | i | nt | nt | nt
C(=CCSc1ccccn1)CSc1ccccn1 | nt | nt | i | nt | nt | nt
CCOc1ccc(C(=O)Nc2cccc(-c3nc4cc(C)ccc4o3)c2)cc1 | nt | nt | i | nt | nt | nt
O=C(Nc1cccc(C(F)(F)F)c1)C1Cc2c(-c3ccccc3)ccnc2O1 (stereo unspecified) | 23µM | ? | ? | ? | 26µM | i
COc1cc(CCN2C(=O)c3cccc4cccc(c34)C2=O)c(S(=O)(=O)NCCO)cc1OC | i | i | i | ? | ? | nt
COc1ccccc1Nc1nc(-c2cccc([N+](=O)[O-])c2)cs1 | i | i | i | ? | ? | i
Cc1cc(NC(=O)c2ccc([N+](=O)[O-])o2)cc(-c2nc3cc(C(C)C)ccc3o2)c1O | nt | nt | i | nt | nt | nt
Cc1ccc(O)c(NC(=O)CCS(=O)(=O)c2nc(-c3cccs3)cc(C(F)(F)F)n2)c1 | nt | nt | i | 2.6µM | 5.8µM | nt
CCOC(=O)c1cc(-c2ccccc2)sc1NC(=O)C(C)N1C(=O)c2ccccc2C1=O (stereo unspecified) | i | i | i | i | i | -53
CC(C)(C)c1ccc(C(=O)Nc2cccnc2)cc1 | i | i | i | ? | ? | i
O=C(Nc1nc(-c2ccccn2)cs1)c1ccco1 | i | ? | ? | 5.17µM | 1.64µM | i
COc1ccc(-c2nnc(CN3CCC(c4ccn[nH]4)CC3)o2)cc1 | nt | nt | i | nt | nt | nt
O=C(Cn1cc(SCc2ccc(F)cc2)c2ccccc21)N1CCCCCC1 | nt | nt | i | ? | ? | nt
Cn1c(NC(=O)c2cc(Cl)ccc2Cl)cc(=O)n(C)c1=O | i | i | i | i | i | i
COc1cccc(C(=O)O/N=C(\N)c2ccncc2)c1OC | i | i | i | ? | ? | i
Cc1sc(NC(=O)CN(CCc2ccccc2)C(=O)C2CC2)c(C(N)=O)c1C | i | i | i | ? | ? | i
Cc1ccc(S(=O)(=O)N2CCN(Cc3ccccc3Cl)CC2)cc1 | nt | nt | ? | ? | 18µM | nt
CCNC(=O)CC1CCN(S(C)(=O)=O)C1 (stereo unspecified) | nt | nt | i | nt | nt | nt
Cc1ccc(OCc2nc3ccccc3n2C(C(=O)Nc2c(C)cccc2C)C2CC2)cc1 (stereo unspecified) | ? | ? | i | ? | ? | i
